Results filed as inconclusive are left out. Entries that show only a call come without a potency. A number with no mark means an inactive call. Activity calls are given as the source filed them. The call rests on the fitted dose curve; in most records, active means well fitted curve in the direction sought with a large enough effect; inconclusive means small, poorly fitted or top-dose-only effect, or another doubt; inactive means no such curve, though single readings can be large; an effect the other way counts as inactive or inconclusive.
Tests used:
[1] = biological target: Rap guanine nucleotide exchange factor 3 (Homo sapiens) (UniProt O95398); assay: Confirmatory qHTS for antagonist of cAMP-regulated guanine nucleotide exchange factor 3 (EPAC1) (AID 1645880); further: nearly all actives have a fitted effect of over 55% in size; further: potency means the concentration at half of the fitted maximal effect
Sequence of Rap guanine nucleotide exchange factor 3 (Homo sapiens) (O95398 whole entry, looked up): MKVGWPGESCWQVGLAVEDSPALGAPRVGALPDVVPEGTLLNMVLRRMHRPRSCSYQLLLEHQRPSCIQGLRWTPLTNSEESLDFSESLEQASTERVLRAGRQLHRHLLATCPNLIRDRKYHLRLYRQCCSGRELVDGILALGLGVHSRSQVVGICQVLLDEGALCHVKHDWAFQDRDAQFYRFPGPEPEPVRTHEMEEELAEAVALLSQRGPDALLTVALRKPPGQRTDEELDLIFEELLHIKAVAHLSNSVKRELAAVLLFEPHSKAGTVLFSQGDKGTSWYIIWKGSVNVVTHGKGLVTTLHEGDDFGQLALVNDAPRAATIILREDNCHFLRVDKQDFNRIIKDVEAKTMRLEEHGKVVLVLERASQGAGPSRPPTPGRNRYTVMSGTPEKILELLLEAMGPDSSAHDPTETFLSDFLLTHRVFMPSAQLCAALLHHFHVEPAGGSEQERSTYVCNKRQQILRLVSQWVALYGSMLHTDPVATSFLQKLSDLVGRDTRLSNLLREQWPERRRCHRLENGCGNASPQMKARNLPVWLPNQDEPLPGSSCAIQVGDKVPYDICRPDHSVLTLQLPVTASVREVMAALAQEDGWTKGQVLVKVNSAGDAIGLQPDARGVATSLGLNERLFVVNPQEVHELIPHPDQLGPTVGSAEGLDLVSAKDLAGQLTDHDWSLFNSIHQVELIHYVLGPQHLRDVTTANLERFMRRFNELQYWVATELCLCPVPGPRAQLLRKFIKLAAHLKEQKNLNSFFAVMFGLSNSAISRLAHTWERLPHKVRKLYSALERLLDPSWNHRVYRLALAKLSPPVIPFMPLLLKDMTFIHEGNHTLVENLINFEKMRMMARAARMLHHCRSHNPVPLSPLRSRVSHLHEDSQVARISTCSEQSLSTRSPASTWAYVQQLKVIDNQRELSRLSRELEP
In short: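 Nucleotide exchange uses 100 nM EPAC1, 250 nM RAP1B-BODIPY-GDP and 50 uM GDP, with compounds in a concentration-titration series. After 5 min at room temperature, fluorescence (480 nm ex/540 nm em) is read every 5 min for 30 min. Data are normalized to control ATA and DMSO.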

[2] = biological target: Rap guanine nucleotide exchange factor 3 (Homo sapiens) (UniProt O95398); assay: Confirmatory qHTS for agonist of cAMP-regulated guanine nucleotide exchange factor 3 (EPAC1) (AID 1645881); further: nearly all actives have a fitted effect of over 75% in size; further: potency means the concentration at half of the fitted maximal effect;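 on activation: EPAC1 catalysed release of BODIPY-GDP from Rap1B seen as fluorescence loss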
[3] = biological target: Rap guanine nucleotide exchange factor 4 (Homo sapiens) (UniProt Q8WZA2); assay: Confirmatory qHTS for agonist of cAMP-regulated guanine nucleotide exchange factor 4 (EPAC2) (AID 1645884);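 further: nucleotide exchange releases bodipy-GDP from Rap1 and this lowers its fluorescence; nearly all actives have a fitted effect of over 65% in size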; further: potency means the concentration at half of the fitted maximal effect
Sequence of Rap guanine nucleotide exchange factor 4 (Homo sapiens) (Q8WZA2 whole entry, looked up): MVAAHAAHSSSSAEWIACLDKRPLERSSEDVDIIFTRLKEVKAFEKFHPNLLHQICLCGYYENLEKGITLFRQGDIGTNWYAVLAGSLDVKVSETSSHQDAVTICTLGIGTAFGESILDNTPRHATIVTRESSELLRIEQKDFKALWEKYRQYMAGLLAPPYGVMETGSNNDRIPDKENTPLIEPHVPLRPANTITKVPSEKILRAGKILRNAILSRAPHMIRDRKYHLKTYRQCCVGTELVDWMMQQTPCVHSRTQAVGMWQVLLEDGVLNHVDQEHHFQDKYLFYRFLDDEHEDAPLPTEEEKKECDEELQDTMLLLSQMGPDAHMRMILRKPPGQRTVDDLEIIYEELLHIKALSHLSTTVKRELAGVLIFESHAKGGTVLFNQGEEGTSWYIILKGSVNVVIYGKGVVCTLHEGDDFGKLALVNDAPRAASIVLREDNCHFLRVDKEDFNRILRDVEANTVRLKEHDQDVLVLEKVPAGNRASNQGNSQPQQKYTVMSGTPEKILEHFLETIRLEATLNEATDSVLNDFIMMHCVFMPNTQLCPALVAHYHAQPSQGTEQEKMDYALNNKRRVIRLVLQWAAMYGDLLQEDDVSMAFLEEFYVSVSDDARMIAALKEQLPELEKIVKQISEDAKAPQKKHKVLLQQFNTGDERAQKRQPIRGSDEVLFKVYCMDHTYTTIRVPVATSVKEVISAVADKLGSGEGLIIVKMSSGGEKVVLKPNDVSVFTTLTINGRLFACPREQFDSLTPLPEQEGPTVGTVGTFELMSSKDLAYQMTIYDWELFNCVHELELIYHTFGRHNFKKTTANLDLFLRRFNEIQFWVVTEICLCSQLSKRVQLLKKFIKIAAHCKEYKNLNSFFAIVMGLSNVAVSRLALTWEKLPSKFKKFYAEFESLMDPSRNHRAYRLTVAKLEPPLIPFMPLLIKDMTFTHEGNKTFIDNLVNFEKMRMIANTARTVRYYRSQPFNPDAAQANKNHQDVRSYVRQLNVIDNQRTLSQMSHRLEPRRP

[4] = biological target: Rap guanine nucleotide exchange factor 4 (Homo sapiens) (UniProt Q8WZA2); assay: Confirmatory qHTS for antagonist of cAMP-regulated guanine nucleotide exchange factor 4 (EPAC2) (AID 1645885); further: nearly all actives have a fitted effect of over 25% in size; further: potency means the concentration at half of the fitted maximal effect
[5] = biological target: Rap guanine nucleotide exchange factor 3 (Homo sapiens) (UniProt O95398); assay: Counterscreen qHTS for antagonist of cAMP-regulated guanine nucleotide exchange factor 3 (EPAC1) (AID 1645888);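 further: fluorescence loss as bound BODIPY-GDP is released from Rap1B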
In short: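 Rap1B-BODIPY-GDP 250 nM + GDP 50 uM; cpds 7-pt, final 9.74 nM–152 uM (activator mode) or from 7.32 nM upwards (inhibitor mode); RT; FI 480/540 nm at 5 and 30 min, then ± cAMP, reread.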

Structure (SMILES) | Potency [1] | Potency [2] | Potency [3] | Potency [4] | Potency [5] | activation [3] | activity change, negative = inhibition [5] | outcome [4]
CNc1ccc(Br)cc(C(=O)/C=C/c2ccc(Cl)cc2Cl)c1=O | 12 µM (active) | inactive | inactive | inactive | inactive |  |  | 
O=C(c1ccc2nc(N3CCOCC3)sc2c1)N1CCC(Cc2ccccc2)CC1 | inactive | inactive | inactive | inactive | inactive |  |  | 
Cc1ccccc1OCCC(=O)OCC(=O)NC1CCCCC1 | inactive | inactive |  | inactive |  | 3.43% [at 17.1 µM, percent relative to cAMP agonist control] | 6.94% [at 30.8 µM] | 
CCc1ccc(S(=O)(=O)/N=C2\C=C(Nc3cccc(C(=O)O)c3)C(=O)c3ccccc32)cc1 | 37.9 µM (active) | inactive | inactive | 0.379 µM (active) | inactive |  |  | 
CCN(CC)c1ccc2cc(-c3nc(-c4ccccc4F)no3)c(=O)oc2c1 | inactive | 50.1 µM (active) | 5.01 µM (active) | 4.78 µM (active) | inactive |  |  | 
COc1cccc(CC(=O)Nc2ccc(S(=O)(=O)Nc3nccs3)cc2)c1 | inactive | inactive |  | inactive |  | -3.47% [at 17.1 µM, percent relative to cAMP agonist control] | -17.8% [at 30.8 µM] | 
O=C1CC(c2ccccc2)=C(c2ccccc2)C1 | inactive | inactive |  | inactive |  | -2.19% [at 17.1 µM, percent relative to cAMP agonist control] | 8.98% [at 30.8 µM] | 
Cc1ccc(S(=O)(=O)/N=C2\SC(CC(=O)Nc3ccc(F)cc3)C(=O)N2c2ccccc2)cc1 (stereo not given) | inactive | inactive |  | inactive |  | 3.37% [at 17.1 µM, percent relative to cAMP agonist control] | -39.2% [at 30.8 µM] | 
COc1cc(C)cc(C(=O)C=Cc2ccccc2)c1O | inactive | inactive |  | inactive |  | 3.76% [at 17.1 µM, percent relative to cAMP agonist control] | 12.7% [at 30.8 µM] | 
CC1Oc2ccc(C#N)cc2N(Cc2ccccc2OC(F)(F)F)C1=O (stereo not given) | inactive | inactive |  | inactive |  | 4.28% [at 17.1 µM, percent relative to cAMP agonist control] | -10.7% [at 30.8 µM] | 
CO/N=C/c1ccc(Sc2ccccc2)c([N+](=O)[O-])c1 | inactive | inactive |  | inactive |  | 6.03% [at 17.1 µM, percent relative to cAMP agonist control] | -14.9% [at 30.8 µM] | 
O=C(Cc1c(Cl)cccc1Cl)Nc1ccncc1 | inactive | inactive |  | inactive |  | 13.7% [at 17.1 µM, percent relative to cAMP agonist control] | 2.85% [at 30.8 µM] | 
CN1C(=O)Cc2cc(S(=O)(=O)N3CCN(c4ccccc4F)CC3)ccc21 | inactive | inactive | inactive | inactive | inactive |  |  | 
COCCn1c(=N)c(C(=O)NC2CCCC2)cc2c(=O)n3cc(C)ccc3nc21 | inactive | inactive | inactive | inactive | inactive |  |  | 
CCCCN(CCCC)S(=O)(=O)c1ccc(C(=O)Nc2sc3c(c2C(N)=O)CCN(CC)C3)cc1 | inactive | inactive | inactive | inactive | inactive |  |  | 
COc1cc(/C=C(/C#N)c2nc(-c3cc4ccccc4oc3=O)cs2)ccc1O | inactive | inactive | inactive |  | inactive |  |  | inactive [at 12.7 µM]
Cc1cccc(Cn2cc(SCC(=O)Nc3nccs3)c3ccccc32)c1 | inactive | inactive | inactive | inactive | inactive |  |  | 
Nc1ncnc2c1ncn2[C@@H]1O[C@H](C(=O)N[C@H]2c3ccccc3C[C@H]2OC=O)[C@@H](O)[C@H]1O | inactive | inactive | inactive | inactive | inactive |  |  | 
CCOC(=O)Cn1c(-c2cccs2)cc2cc(Cl)ccc21 | inactive | inactive | inactive |  | inactive |  |  | inactive [at 12.7 µM]
CC(=O)N(C(C)=O)N1C(=O)c2cccc3c(N4CCOCC4)ccc(c23)C1=O | inactive | inactive |  | inactive |  | 18.1% [at 17.1 µM, percent relative to cAMP agonist control] | 16.3% [at 30.8 µM] | 
O=S(=O)(c1cc(O)ccc1O)c1cccc2c(S(=O)(=O)c3cc(O)ccc3O)cccc12 | 44.7 µM (active) | inactive |  | inactive |  | 5.63% [at 17.1 µM, percent relative to cAMP agonist control] | -9.89% [at 30.8 µM] | 
O=C(c1ccco1)N(CCC(c1ccccc1)c1ccco1)Cc1ccco1 (stereo not given) | 75.7 µM (active) | inactive | inactive | inactive | inactive |  |  | 
Cc1ccc(C)c(S(=O)(=O)/N=C2\C=C(NS(=O)(=O)c3ccccc3)C(=O)c3ccccc32)c1 | 22.4 µM (active) | inactive |  | inactive |  | 3.6% [at 17.1 µM, percent relative to cAMP agonist control] | -11.3% [at 30.8 µM] | 
Cc1cc(C)c(OCC(=O)Nc2ccccc2N2CCCCC2)c(C)c1 | inactive | inactive | inactive | inactive | inactive |  |  | 

Structure (SMILES) | Potency [1] | Potency [2] | Potency [3] | Potency [4] | Potency [5] | activation [3] | activity change, negative = inhibition [5] | outcome [4]
Cc1cc(-c2ccc(Br)s2)nc(-n2cccc2)n1 | inactive | inactive | inactive | inactive | inactive |  |  | 
Cc1cc(C)cc(-c2nnc(SCc3ccc(C(=O)O)cc3)o2)c1 | inactive | inactive |  | inactive |  | 0% [at 17.1 µM, percent relative to cAMP agonist control] | -19.9% [at 30.8 µM] | 
Cc1ccc(C2CC(=O)Oc3cc(C)cc(C)c32)cc1 (stereo not given) | inactive | inactive | inactive | inactive | inactive |  |  | 
CC(C(=O)NC1CC(C)(C)NC(C)(C)C1)c1ccc([N+](=O)[O-])cc1 (stereo not given) | inactive | inactive | inactive | inactive | inactive |  |  | 
Fc1ccc(C(Nc2ccccn2)c2c[nH]c3ccccc23)cc1 (stereo not given) | inactive | inactive |  | inactive |  | 7.5% [at 17.1 µM, percent relative to cAMP agonist control] | -2.83% [at 30.8 µM] | 
CC(C)c1nc(SCC(=O)N2CCCc3ccccc32)c2c(=O)n(C)c(=O)n(C)c2n1 | inactive | inactive | inactive | inactive | inactive |  |  | 
COc1cccc(OC)c1OC(=O)/C=C/c1ccc(C)o1 | inactive | inactive |  | inactive |  | -0.917% [at 17.1 µM, percent relative to cAMP agonist control] | -18.3% [at 30.8 µM] | 
CCOc1ccc(C(=O)Nc2ccc3c(c2)N(C(C)=O)CCC3)cc1OCC | inactive | inactive | inactive | inactive | inactive |  |  | 
COc1cccc(NC(=O)CSc2nnc3[nH]c(=O)cc(-c4ccccc4)n23)c1 | inactive | inactive | inactive | inactive | inactive |  |  | 
CCn1c2ccccc2c2cc(NC(=O)CSc3nnc(-c4cccc(C)c4)o3)ccc21 | inactive | inactive |  | inactive |  | 3.98% [at 17.1 µM, percent relative to cAMP agonist control] | 9.03% [at 30.8 µM] | 
Oc1ccc(C2=Nn3c(nnc3-c3ccco3)SC2)cc1O | 16.9 µM (active) | inactive | inactive | inactive | inactive |  |  | 
C=CCN(c1ccccc1)S(=O)(=O)c1cccc(C(=O)N2CC(C)CC(C)C2)c1 (stereo not given) | inactive | inactive | inactive | inactive | inactive |  |  | 
CC(C)C[C@H](NC(=O)[C@H](Cc1ccccc1)n1c(=O)[nH]c2ccccc2c1=O)C(=O)N1CCC(C(=O)O)CC1 | inactive | inactive | inactive | inactive | inactive |  |  | 
COC(=O)c1ccc(/C=C2\CCn3c2nc2cc(C(=O)O)ccc2c3=O)cc1 | inactive | inactive | inactive | inactive | inactive |  |  | 
COC(=O)c1cc2oc(C)cc2n1Cc1ccc(Br)cc1F | inactive | inactive | inactive | inactive | inactive |  |  | 
Cc1ccc(-c2cn3c(n2)sc2cc(C(=O)NCCC4=CCCCC4)ccc23)c(C)c1 | inactive | inactive | inactive | inactive | inactive |  |  | 
CC1=CC2=NC(=O)/C(=C\c3cccn3CCOc3ccc(C)c(C)c3)C(=N)N2O1 | inactive | inactive | inactive | inactive | inactive |  |  | 
COc1ccc2c(c1)cc(C(=O)N/N=C/c1c(O)c(C(=O)O)cc3ccccc13)n2C | 67.5 µM (active) | inactive | inactive | 75.7 µM (active) | inactive |  |  | 
CCOC(=O)c1ccc(NC(=O)Cn2nc(C)c3nn(-c4ccc(Cl)cc4)c(C)c3c2=O)cc1 | inactive | inactive | inactive | inactive | inactive |  |  | 
Cc1ccc(-c2sc(-c3ccccc3)nc2CC(=O)Nc2ccccc2F)cc1 | inactive | inactive | inactive | inactive | inactive |  |  | 
NC(=O)COC(=O)c1ccc(Cl)c(S(=O)(=O)N(Cc2ccccc2)c2ccc(Cl)cc2)c1 | inactive | inactive |  | inactive |  | 4.76% [at 17.1 µM, percent relative to cAMP agonist control] | -4.28% [at 30.8 µM] | 
O=C(/C=C/c1ccco1)Nc1ccc(Cl)c(-c2nc3cc(Cl)ccc3o2)c1 | 75.7 µM (active) | inactive | inactive | inactive | inactive |  |  | 
COc1ccc(-c2oc3c4c2C(=O)OCCOC4CCC3)cc1 (stereo not given) | inactive | inactive | inactive | inactive | inactive |  |  | 
